# According to the supplement of paper PMC13380429:
# Experiments:
# [1] = tested on: Vero E6 infected with SARS-CoV-2; assay: morphology score (similarity to uninfected cells); higher = more like uninfected cells; settings: 24 h
# [2] = tested on: Vero E6 infected with SARS-CoV-2; assay: SARS-CoV-2 infection rate relative to infected DMSO; higher = more infection, active = 60 or less; settings: 24 h
Structure (SMILES),morphology score [1],SARS-CoV-2 infection rate [2]
COc1cccc(-c2cc(=O)c3ccccc3o2)c1N (10 µM),-0.25,118% (inactive)
Cc1sc(N)c(C(=O)c2cccc(C(F)(F)F)c2)c1C (10 µM),-0.0662,99% (inactive)
CNC(=O)Nc1ccc(-c2nc(N3CC4CCC(C3)O4)c3cnn(C4CCC5(CC4)OCCO5)c3n2)cc1 (0.833333 µM),-0.104,100% (inactive)
CC(=O)NCCC(=O)N[C@@H](Cc1c[nH]cn1)C(=O)O [N-acetylcarnosine] (10 µM),-0.122,116% (inactive)
CC1(C)N=C(N)N=C(N)N1OCCCOc1cc(Cl)c(Cl)cc1Cl (10 µM),0.205,89.5% (inactive)
CCNC(=O)C#Cc1ccc2c(C(=Nc3ccc(CN(C)C)cc3)c3ccccc3)c(O)[nH]c2c1 (0.833333 µM),-0.154,99% (inactive)
CC1(C)CC(=O)C(C2C3=C(CC(C)(C)CC3=O)Oc3ccccc32)C(=O)C1 (configuration not stated) (10 µM),0.28,98% (inactive)
CC(C)(CO)CCCCCCC(C)(C)CO [gemcadiol] (10 µM),0.124,98.5% (inactive)
CC#CC(=O)N1CCC[C@H]1c1nc(-c2ccc(C(=O)Nc3ccccn3)cc2)c2c(N)nccn12 [acalabrutinib] (10 µM),-0.00394,108% (inactive)
CC[C@H](Nc1ncnc2[nH]cnc12)c1nc2cccc(F)c2c(=O)n1-c1ccccc1 [idelalisib] (10 µM),-0.015,116% (inactive)
O=C1N=C2SCCN2C(=O)C1Cc1ccc(Cl)cc1 (configuration not stated) [nuclomedone] (10 µM),0.238,99% (inactive)
